Bioassay records deposited in PubChem BioAssay by National Center for Advancing Translational Sciences (NCATS).
HP1b chromo inh: HTS for Inhibitors of HP1-beta Chromodomain Interactions with Methylated Histone Tails; AID 540317, 2011; Chromobox protein homolog 1 (Homo sapiens), P83916; AlphaScreen HP1-beta / biotin-H3K9me3 peptide binding; 390,000 compounds, 0.56% hits; Potency, µM (top dose mostly 114 µM), without a hit: at the top dose activity change, negative = inhibition, actives largely listed as inhibitors; note: nearly all actives have a fitted effect of over 70% in size
Target sequence (P83916 whole entry, looked up): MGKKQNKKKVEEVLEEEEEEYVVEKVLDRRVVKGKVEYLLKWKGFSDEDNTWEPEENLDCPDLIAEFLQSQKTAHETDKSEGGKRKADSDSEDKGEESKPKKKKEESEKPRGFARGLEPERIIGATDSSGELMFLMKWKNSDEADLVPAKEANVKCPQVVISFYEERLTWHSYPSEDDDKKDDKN
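Compound inhibition of the preformed complex between 50 nM HP1-beta and 50 nM biotinylated H3K9me3 peptide was read by AlphaScreen. Buffer was PBS pH 7.4 with 0.01% Tween-20. Incubations ran 30 min at room temperature, with 10 ug/mL donor/acceptor beads.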
Sfp PPTase inh: qHTS Assay for Inhibitors of Bacillus subtilis Sfp phosphopantetheinyl transferase (PPTase); Biochemical Sfp PPTase activity, qHTS; Potency, µM, for inactives: largest response in the series, negative = inhibition, usual class: inhibitors; 310,000 compounds, 3.5% hits; AID 1490, 2009;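 note: the enzyme is Sfp with the accession as filed and its product quenches rhodamine fluorescence; 0% = enzyme reaction without inhibitor and -100% = no enzyme wells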
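Sfp 15 nM + cpd, 15 min RT; start w/ rhodamine-CoA 5 uM, BHQ-2-YbbR 12.5 uM (final); 50 mM Hepes pH 7.6, 10 mM MgCl2, 0.01% NP-40, 0.01% BSA; read 525/598 nm at 0 and 30 min.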
BAZ2B inh: qHTS Assay for Inhibitors of BAZ2B | 360,000 compounds, 4.4% hits | AlphaScreen BAZ2B-H3K14Ac peptide displacement | AID 504333, 2011 | Bromodomain adjacent to zinc finger domain protein 2B (Homo sapiens), Q9UIF8 | Potency, µM (doses to about 114 µM), inactives show at the top dose activity change, negative = inhibition, hits mostly inhibitors; note: % is set by controls: 0 for no effect and ±100 for the full control effect; nearly all actives have a fitted effect of over 60% in size
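Compounds, titrated to a top concentration of 110 uM, were incubated 30 min at room temperature with preformed BAZ2B/acetyl-K14 H3 peptide complex (50 nM each). Proximity signal was measured by AlphaScreen after 20 min with beads.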
PLK1 PBD inh: qHTS for Inhibitors of PLK1-PDB (polo-like kinase 1 - polo-box domain): Primary Screen; Serine/threonine-protein kinase PLK1 (Homo sapiens), P53350; Plk1 PBD binding of FITC phosphopeptide, fluorescence polarization; Potency, µM, inactives show max response, negative = inhibition, usual class: inhibitors; 360,000 compounds, 2.8% hits; note: series mostly up to about 57 µM; % is set by controls: 0 for no effect and ±100 for the full control effect; nearly all actives have a fitted effect of over 65% in size
Target sequence (P53350 whole entry, looked up, the tested form may be a part): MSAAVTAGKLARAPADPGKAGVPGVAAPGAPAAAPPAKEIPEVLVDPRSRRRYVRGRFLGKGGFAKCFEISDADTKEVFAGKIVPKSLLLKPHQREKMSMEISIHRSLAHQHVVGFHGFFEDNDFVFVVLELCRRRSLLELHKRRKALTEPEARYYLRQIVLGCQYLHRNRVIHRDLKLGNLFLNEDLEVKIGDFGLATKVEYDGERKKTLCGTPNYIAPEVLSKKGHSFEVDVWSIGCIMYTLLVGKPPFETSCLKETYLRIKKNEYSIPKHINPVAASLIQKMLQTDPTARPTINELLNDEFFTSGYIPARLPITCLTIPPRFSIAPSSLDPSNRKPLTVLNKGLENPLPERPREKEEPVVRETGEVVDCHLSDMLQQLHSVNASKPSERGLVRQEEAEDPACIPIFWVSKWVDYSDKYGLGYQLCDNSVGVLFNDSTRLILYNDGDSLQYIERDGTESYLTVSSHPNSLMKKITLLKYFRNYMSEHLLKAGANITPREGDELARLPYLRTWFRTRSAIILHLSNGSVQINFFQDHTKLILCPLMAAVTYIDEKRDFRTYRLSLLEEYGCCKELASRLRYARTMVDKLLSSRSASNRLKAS
JMJD2A Tudor: qHTS Assay for Inhibitors of JMJD2A-Tudor Domain; AlphaScreen JMJD2A-Tudor / H3K4me3 peptide binding; 390,000 compounds, 4.4% hits; Lysine-specific demethylase 4A (Homo sapiens), O75164; Potency, µM (series often up to 114 µM), for the others: top-dose activity change, negative = inhibition, usual class: inhibitors; AID 504339, 2011; note: % is set by controls: 0 for no effect and ±100 for the full control effect; nearly all actives have a fitted effect of over 50% in size
G9a block: qHTS Assay for Inhibitors of Histone Lysine Methyltransferase G9a; AID 504332, 2011; Potency, µM (top dose mostly 102 µM), for the others: top-dose activity, negative = inhibition, hits mostly inhibitors; 350,000 compounds, 8.8% hits; Histone-lysine N-methyltransferase EHMT2 (Homo sapiens), Q96KQ7; G9a H3K9 monomethylation, AlphaScreen, 2 h; note: % is set by controls: 0 for no effect and ±100 for the full control effect; nearly all actives have a fitted effect of over 75% in size
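Step 1: enzyme (final 20 nM) with compound, 15 min RT. Step 2: substrate peptide 500 nM and SAM 20 uM, 2 h RT. Step 3: anti-H3K9me1 antibody and AlphaScreen beads, 10 min, then plate read.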
An asterisk follows results filed as active; [ ] = dose if it differs, or a comment. Hits are enriched below; roughly 12% of the tested compounds scored in any of these assays. Calls come from the whole dose curve; as a rule, active = well fitted curve in the direction sought with a large enough effect; inconclusive = small, poorly fitted or top-dose-only effect, or another doubt; inactive = no such curve, though single readings can be large; an effect the other way counts as inactive or inconclusive. Potency is the fitted concentration of half-maximal effect.

`COc1ccc(CNS(=O)(=O)c2ccc(-n3cnnn3)c(OC)c2)cc1` gave HP1b chromo inh -12.9%, Sfp PPTase inh 4.5%, BAZ2B inh 2.9%, PLK1 PBD inh -3.9%, JMJD2A Tudor -1.4% and G9a block 50.1µM*.
Cc1ccc(C(=O)N(Cc2ccc3c(c2)OCO3)Cc2nc3ccccc3c(=O)[nH]2)cc1 was read as HP1b chromo inh 4.2%, Sfp PPTase inh -3.4%, BAZ2B inh inconclusive, PLK1 PBD inh -7.5%, JMJD2A Tudor -35.4% and G9a block -4.1%.
Nc1nc(N)c2ncn(C3C=CC(CO)C3)c2n1 (stereo unspecified) was read as PLK1 PBD inh -12.3%.
`CCCc1cc(=O)[nH]c(SCC(=O)NCCN2C(=O)CSC2=O)n1` gave HP1b chromo inh 17.4%, PLK1 PBD inh -11.1% and JMJD2A Tudor -7.5%.
CCN(CC)c1ccc(NC(=O)C2COc3ccc(OC)cc3C2)c(C)c1 (stereo unspecified) was read as HP1b chromo inh 29.8%[57 µM], BAZ2B inh 1.0%, JMJD2A Tudor -31.3% and G9a block 7.94µM*.
O=C(N1CCOCC1)C1(c2ccc(Cl)cc2)CCCC1 was read as HP1b chromo inh 23.1%, Sfp PPTase inh 4.1%, BAZ2B inh 0.2%, PLK1 PBD inh -5.5%, JMJD2A Tudor -1.0% and G9a block 7.3%[59 µM].
Screening CCN1CCN(C(c2ccccc2)c2nnnn2Cc2ccc3c(c2)OCO3)CC1 (stereo unspecified) returned HP1b chromo inh 11.9%, Sfp PPTase inh 5.8%, BAZ2B inh -0.7%, PLK1 PBD inh 3.3% and JMJD2A Tudor 4.5%.
Screening CN(C)CCCN(C(=O)c1ccc(C(=O)c2ccccc2)cc1)c1nc2cc3c(cc2s1)OCO3 returned HP1b chromo inh inconclusive, Sfp PPTase inh -20.2%, BAZ2B inh 44.7µM*, PLK1 PBD inh -10.3%, JMJD2A Tudor 50.1µM* and G9a block inconclusive.
CCn1cc(C2Nc3ccccc3C(=O)N2O)c(C)n1 (stereo unspecified) was read as HP1b chromo inh 45.7%, Sfp PPTase inh -15.8%, BAZ2B inh 7.7%, PLK1 PBD inh -9.0%, JMJD2A Tudor -21.4% and G9a block 17.8µM*.
For COc1ccccc1C(=O)NC1(C(F)(F)F)C(=O)Nc2c1c(=O)[nH]c(=O)n2-c1ccc(F)cc1 (stereo unspecified) the results were HP1b chromo inh 35.3%, BAZ2B inh -19.7%, JMJD2A Tudor -13.4% and G9a block -30.6%[59 µM].
Screening O=C1Cc2ccccc2C(=O)N1Cc1ccccc1 returned HP1b chromo inh 33.2%, Sfp PPTase inh 17.3%, BAZ2B inh -32.7%, PLK1 PBD inh inconclusive, JMJD2A Tudor -6.2%[11.4 µM] and G9a block 50.1µM*.
For CCC(=O)N1c2ccccc2CC1C(=O)NCCCN1CCN(c2cccc(Cl)c2)CC1 (stereo unspecified) the results were HP1b chromo inh 33.9%, BAZ2B inh -20.5%, JMJD2A Tudor -13.6% and G9a block 8.7%[12.7 µM].
Cc1cccc(CN(C)CCc2ccccn2)c1 was read as HP1b chromo inh inconclusive, Sfp PPTase inh -20.2%, BAZ2B inh inconclusive, PLK1 PBD inh -1.5%, JMJD2A Tudor 3.16µM* and G9a block inconclusive.
Screening CC(=O)Nc1ccc(S(=O)(=O)Nc2ccc3c(c2)n(C)c(=O)n3C)c(C)c1 returned HP1b chromo inh -3.6%, Sfp PPTase inh 8.8%, BAZ2B inh 50.1µM*, PLK1 PBD inh -6.8%, JMJD2A Tudor -11.6% and G9a block 14.2%.
`Cc1ccc(-c2nn(-c3cc(Cl)ccc3[N+](=O)[O-])c(=O)c3ccccc23)cc1C` gave HP1b chromo inh inconclusive, Sfp PPTase inh -16.2%, BAZ2B inh 44.7µM*, PLK1 PBD inh 0.1%, JMJD2A Tudor inconclusive and G9a block -4.6%[0.501 µM].
Screening CCOC(=O)c1c(C)noc1CP(=O)(c1ccccc1)c1ccccc1 returned HP1b chromo inh 27.7%, Sfp PPTase inh 4.4%, BAZ2B inh 8.6%, PLK1 PBD inh 3.6%, JMJD2A Tudor 4.0% and G9a block -35.0%[59 µM].
Screening COc1ccc(C2CC(c3ccccc3)=NN2C(=O)CN2CCN(Cc3ccccc3)CC2)cc1 (stereo unspecified) returned HP1b chromo inh -30.7%, Sfp PPTase inh 18.3%, BAZ2B inh 35.5µM*, PLK1 PBD inh -5.3%, JMJD2A Tudor 79.4µM* and G9a block inconclusive.
Screening CC(=O)NC(NC(=S)Nc1ccc(S(N)(=O)=O)cc1)C(Cl)(Cl)Cl (stereo unspecified) returned HP1b chromo inh 37.7%, Sfp PPTase inh 14.9%, BAZ2B inh -5.0%, PLK1 PBD inh -15.2%, JMJD2A Tudor -10.5% and G9a block 44.7µM*.
`COc1ccc(Nc2nc(N)c(C(=O)c3ccc(F)cc3)s2)cc1` gave HP1b chromo inh -4.1%, Sfp PPTase inh inconclusive, BAZ2B inh 20.7%, PLK1 PBD inh -2.6%, JMJD2A Tudor inconclusive and G9a block inconclusive.
CNC(=O)NC(=O)CSc1nc(-c2cccs2)c(C#N)c(=O)[nH]1 was read as HP1b chromo inh -1.6%, Sfp PPTase inh 7.9%, BAZ2B inh -6.4%, PLK1 PBD inh -8.3%, JMJD2A Tudor -14.6% and G9a block 5.6%.
Screening COc1ccc(CNC(=O)c2c(Nc3ccc(OC)cc3OC)sc(C(=O)c3ccc(Cl)cc3)c2N)cc1 returned HP1b chromo inh -27.8%, BAZ2B inh inconclusive, JMJD2A Tudor inconclusive and G9a block -30.2%[59 µM].
Screening O=C1CSC(=S)N1/N=C/c1c(F)cccc1F returned HP1b chromo inh -38.5%, Sfp PPTase inh inconclusive, BAZ2B inh -19.6%, PLK1 PBD inh inconclusive, JMJD2A Tudor inconclusive and G9a block 50.1µM*.
For Nc1[nH]n(-c2ccccc2)c(=O)c1N=Nc1ccccc1[N+](=O)[O-] the results were HP1b chromo inh -0.5%, Sfp PPTase inh -3.0%, BAZ2B inh -25.0%, PLK1 PBD inh -7.7%, JMJD2A Tudor -20.6% and G9a block -10.5%.
Screening Cc1ccc(C)c(NC(=S)NCc2ccccc2)c1 returned HP1b chromo inh 30.5%, Sfp PPTase inh 20.6%, BAZ2B inh -25.5%, PLK1 PBD inh -0.4%, JMJD2A Tudor -11.6% and G9a block 24.1%.
For CC(C)C[C@@H](NC(=O)[C@@H](O)[C@H](N)Cc1ccccc1)C(=O)O the results were Sfp PPTase inh 13.5% and G9a block 16.5%[59 µM].
`CCN1CCCc2cc(CN(CCN3CCOCC3)C(=S)Nc3ccc(OC)c(OC)c3)ccc21` gave HP1b chromo inh 30.2%, Sfp PPTase inh 15.7%, BAZ2B inh -33.8%, PLK1 PBD inh -6.3%, JMJD2A Tudor -26.5%[11.4 µM] and G9a block -6.8%[59 µM].
